Assay outcomes deposited in PubChem BioAssay by several laboratories.
Mtb FBA inh: inhibits M. tuberculosis FBA enzyme; P9WQA3; purified M. tuberculosis FBA, fluorescence read-out; inhibition, % at 1 µM; actives 2.3% (n = 360,000); in the data active = inhibition above about 27%;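 also: 0% = vehicle and 100% = reference inhibitor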
PriA SSB inh: blocks PriA binding to SSB C-terminal tail; AlphaScreen SSBct-PriA binding, biotinylated peptide; inhibition, % at 33 µM; actives 0.6% (n = 430,000); in the data active = inhibition mostly above about 37%, no sharp cut-off; inactive = mostly below about 20%;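 also: plate controls were negative control peptide for no effect and reference peptide for full effect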
Rv3671c inh: inhibitors of M. tuberculosis serine protease Rv3671c. inhibition, % at 5.96 µM. actives 0.048% (n = 320,000). AID 2606. P9WHR9; in the data active = inhibition above about 38%;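 also: extracellular domain of Rv3671c used as enzyme; 0% = enzyme with DMSO and 100% = no enzyme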
Target sequence (P9WHR9 whole entry, looked up, the tested form may be a part): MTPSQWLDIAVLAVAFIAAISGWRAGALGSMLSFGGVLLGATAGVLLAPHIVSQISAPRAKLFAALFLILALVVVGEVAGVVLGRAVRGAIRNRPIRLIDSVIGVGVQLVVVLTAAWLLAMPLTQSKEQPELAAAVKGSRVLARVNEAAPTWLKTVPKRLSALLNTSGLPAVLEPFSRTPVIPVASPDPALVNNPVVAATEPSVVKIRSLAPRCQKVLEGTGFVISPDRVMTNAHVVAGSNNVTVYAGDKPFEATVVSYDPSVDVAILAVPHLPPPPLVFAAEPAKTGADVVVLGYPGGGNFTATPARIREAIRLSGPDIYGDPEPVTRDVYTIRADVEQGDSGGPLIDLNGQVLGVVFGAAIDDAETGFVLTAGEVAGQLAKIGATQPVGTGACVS
Mtb betalactam: beta-lactam sensitization of Mtb H37Rv. M. tuberculosis H37Rv growth with meropenem, percent inhibition. inhibition, % at 25 µM. actives 0.27% (n = 330,000); call rule not given here;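 also: growth measured after seven days incubation then overnight dye step; 0% = bacteria only wells and 100% = bacteria with antibiotic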
GDH-TPI inh: counter-screen for M. tuberculosis FBA inhibitors: GDH-TPI coupled enzymes; GDH-TPI coupled enzyme counterscreen, NADH absorbance; inhibition, % at 4.8 µM; actives 1.2% (n = 360,000); AID 588335; in the data active = inhibition above about 30%;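 also: 0% = DMSO wells and 100% = wells lacking the enzyme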
UGM FP inh: Mtb UDP-galactopyranose mutase inhibition | actives 0.06% (n = 320,000) | P9WIQ1 | purified UGM, fluorescence polarization probe displacement | inhibition, % at 10 µM | AID 504406; in the data active = inhibition above about 10%, passing the limit was not always enough
Numbers without * were called inactive; i = inactive; ? = inconclusive; · = no result shown; + = active, no number; ! = not active in a repeat. In the library only some 3.2% were active in any assay of this set; here they are far more common.

SMILES	Mtb FBA inh	PriA SSB inh	Rv3671c inh	Mtb betalactam	GDH-TPI inh	UGM FP inh
CN(C)Cc1c(O)ccc2c(=O)c(-c3ccccc3Cl)c(C(F)(F)F)oc12	1.7	3.1	-7.9	0.7	35.7*	-0.7
C=CCn1c(SCC(=O)N(CC)C2CCS(=O)(=O)C2)nc2ccccc2c1=O (stereo not given)	-5.0	8.4	9.0	2.2	4.2	-1.7
Cc1cc(NCCN2CCOCC2)n2nc(C)c(-c3ccccc3)c2n1	1.0	-8.6	4.8	-7.6	12.3	-1.6
Cn1nc([N+](=O)[O-])nc1Sc1cccc2cccnc12	2.5	78.2*	0.2	3.9	0.6	-0.3
Fc1ccccc1Nc1nc(-c2ccccn2)cs1	·	77.1*	·	·	·	·
O=C(N/N=C\c1cccc(Oc2ccccc2)c1)C12CC3CC(CC(C3)C1)C2	·	19.0	·	·	·	·
CCCCC(=O)Nc1nc(-c2ccc(S(=O)(=O)N3CCOCC3)cc2)cs1	36.1*	-23.9	-11.5	-13.8	-1.0	-1.1
Cc1ccc(/C=N/Nc2ncnc3nc[nH]c23)cc1	-4.6	·	4.8	3.0	64.2*	-4.4
CC(=NNc1ccc(C)cc1)C1(C)N(O)C(C)(C)C(c2ccco2)=[N+]1[O-] (stereo not given)	·	9.3	·	·	·	·
C/C(C=NNC(=O)c1ccccc1C)=C\c1ccccc1	·	-4.3	·	·	·	·
O=C(N/N=C/c1c[nH]c2ccccc12)c1ccn(Cc2ccc(Cl)cc2)n1	-0.2	·	4.9	3.5	31.8*	0.2
O=C(NN=Cc1cc(Br)c(Br)o1)C(O)c1ccccc1 (stereo not given)	·	-4.0	·	·	·	·
COc1ccc(C=Nn2c(-c3ccc(C)cc3)n[nH]c2=S)cc1OC	·	-4.7	·	·	·	·
O=C(Nc1nc(-c2ccccn2)cs1)c1ccccc1Br	·	91.0*	·	·	·	·
COC(=O)CSc1nnc(C)c2cnn(-c3ccc(C)c(C)c3)c12	·	0.0	·	·	·	·
Cc1nnc2ccc(OCCNS(=O)(=O)c3ccc(F)c(Cl)c3)nn12	·	-1.0	·	·	·	·
CN(C)CC#CCNC(=O)CCCc1ccccc1	·	-6.0	·	·	·	·
CCCCN(C)CCNC(=O)c1cc2c(=O)[nH]c3ccccc3c2n1C	14.5	14.6	-16.6	1.7	5.0	1.5
Cn1nc2c(c1NC(=O)c1ccc([N+](=O)[O-])o1)CCC2	·	-4.0	·	·	·	·
COc1ccccc1C1(C(=O)NCC(O)c2ccc3c(c2)CCO3)CCOCC1 (stereo not given)	·	-5.0	·	·	·	·
CCn1c2ccccc2c2cc(N)ccc21	6.5	12.8	5.7	71.9	0.6	-1.2
O=c1oc2ccccc2cc1-c1nc2ccccc2o1	+	-6.9	8.3	78.8	59.5*	1.7
COc1cc2ccccc2cc1C(=O)N(CCN(C)C)c1nc2c(C)cccc2s1	2.3	41.0*!	-3.2	3.3	8.1	0.8
CC(=O)c1c(N2CCN(C)CC2)[nH]c(-c2ccccc2)nc1=S	0.8	46.2*	11.0	99.8	9.9	-1.9
CC(C)(C)c1ccc(Cn2cnc(-c3ccc([N+](=O)[O-])cc3)c2)cc1	-2.3	6.7	-0.6	0.2	14.6	0.2
SMILES	Mtb FBA inh	PriA SSB inh	Rv3671c inh	Mtb betalactam	GDH-TPI inh	UGM FP inh
Cc1ccccc1SCc1noc(C(=O)NCC2CCCO2)c1C(=O)O (stereo not given)	0.8	-5.1	4.7	-7.3	2.6	3.5
CCOC(=O)C1CCN(Cc2ccc(O)c3ncccc23)CC1	3.0	93.6*	2.5	-3.9	-8.5	-1.1
Cc1nc(-n2cccc2)sc1C(=O)Nc1nc2c(s1)C(=O)NCCC2	·	+	·	·	·	·
COC(=O)c1ccc(C(=O)OC)c(NC(=O)Oc2ccccc2)c1	154.5*	-5.4	-6.3	-1.2	5.2	3.8
COC(=O)/C=C1\S/C(=N/N=C/c2ccccc2)NC1=O	-2.7	·	-2.8	93.9	45.7*	·
Cc1ccccc1OCC(=O)NN=Cc1ccccn1	·	-13.5	·	·	·	·
COc1ccc(S(=O)(=O)Nc2c(C(=O)O)[nH]c3ccccc23)c(OC)c1	-0.3	-9.2	-7.8	-0.2	0.0	1.6
COc1ccc2c(c1)cc(C(=O)N/N=C/c1c(O)c(C(=O)O)cc3ccccc13)n2C	-1.8	·	18.8	1.1	31.9*	-3.3
CCOC(=O)c1cc2c(=O)n3ccccc3nc2n(Cc2ccccc2)c1=NC(=O)C(c1ccccc1)c1ccccc1	·	-1.0	·	·	·	·
Cc1c(C)c2cc(Cl)c(O)c(CN3CCCC(C)C3)c2oc1=O (stereo not given)	+	-11.5	-4.6	9.5	8.2	-4.6
CCCCc1ccc(C2C3=C(CC(C)(C)CC3=O)NC3=C2C(=O)c2ccccc23)cc1 (stereo not given)	2.4	22.4	4.9	91.5	0.0	0.9
COc1ccc(C(=O)/C=C/NCc2ccc(F)cc2)cc1OC	-1.0	-7.8	0.5	-8.1	33.8*	0.6
Cc1cc2ncc3c(n2n1)CCN(C(=O)Cn1c(=O)oc2ccccc21)C3	·	7.0	·	·	·	·
O=C(Nc1nc(-c2ccccn2)cs1)c1ccccc1F	·	94.0*	·	·	·	·
FCCCOc1ccc(-c2ccnc3ncnn23)cc1	+	-7.9	-1.3	2.0	0.3	1.4
COc1ccc2cc3cc(C(=O)N4CC(C)CC(C)C4)oc3nc2c1 (stereo not given)	19.4	-26.9	-12.5	81.9	16.5	-6.1
CCCC(=O)Nc1c(C(=O)OCC)[nH]c2ccccc12	6.1	39.2*	-6.6	-5.4	9.4	-0.7
COc1ccc2c(c1)c(=O)oc1cc(OC(C(=O)O)c3ccccc3)ccc12 (stereo not given)	+	2.0	-2.4	4.7	14.7	1.5
COc1ccc(NC(=O)CN(C)C(=O)c2cccc3ccccc23)cc1	131.4*	-2.8	-11.6	-7.7	1.4	0.8
CN(C)c1ccc(C=NC(CO)C(O)c2ccc([N+](=O)[O-])cc2)cc1 (stereo not given)	-7.5	-5.0	-0.4	-1.8	38.4*	3.5
O=C(Nc1nc(-c2ccc(S(=O)(=O)N3CCOCC3)cc2)cs1)c1ccccc1	-0.4	5.3	-47.1	12.5	12.3	-0.3
O=C(COc1ccccc1)NCCOc1ccc(-c2ccco2)nn1	·	-17.0	·	·	·	·
O=C(NCCc1cccs1)C1COCC(=O)N1Cc1ccccc1 (stereo not given)	·	-15.0	·	·	·	·
CCOC(=O)C(Nc1ccc2ccccc2c1)C(=O)OCC	8.9	57.6*	-7.6	98.6	4.8	-2.2
O=C(CN1C(=O)S/C(=C\c2cccs2)C1=O)Nc1ccc(C(=O)O)c(O)c1	-8.1	8.6	-7.3	-0.5	48.7*	1.3
CC(=O)Cc1nsc(NC(=O)c2ccc(-c3ccccc3Cl)o2)n1	3.9	-1.6	-17.6	?	32.7*	0.6
CC(=O)c1cccc(NC(=O)CCC(=O)O)c1	·	-16.0	·	·	·	·
O=C(CN1CCc2nc(NC(=O)c3cnccn3)sc2C1)Nc1cc(C(F)(F)F)ccc1Cl	·	-3.0	·	·	·	·
O=C(CN1C(=O)NC2(CCCC2)C1=O)Nc1nc(-c2ccccn2)cs1	·	97.8*	·	·	·	·
